# Screens deposited in PubChem BioAssay by Sanford-Burnham Center for Chemical Genomics.
# Only some compounds are listed: those with a hit (about 4% of all), similar ones and a draw of the others.
# TWEAK Fn14 block = TWEAK-Fn14 signaling inhibition; 360,000 compounds, 2% hits; AID 1159606; TWEAK-stimulated Fn14 reporter cells, luciferase luminescence, 8 h; inhibition, % at 10 µM; in the data active = inhibition above about 50%
# HIF-2a inh = blocks HIF-2a reporter activity | 786-0 RCC cells HIF-2a reporter, luciferase luminescence, overnight | inhibition, % at 18.8 µM | 360,000 compounds, 0.72% hits;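 active = inhibition of the luminescence signal of 40% or more relative to plate controls, in a single-dose primary screen at 18.75 µM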
# KKLEB cytotox = reduces viability of KKLEB cystic fibrosis airway cells; KKLEB CF airway cells viability, ATPlite luminescence, overnight; active compounds read low; cells stimulated with P. aeruginosa culture filtrate; 360,000 compounds, 0.36% hits; activity change (cytotoxicity), % at 5 µM;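 active = corrected activity change at or below -50% at 5 µM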
# TROY NFkB inh = inhibitors of TROY-dependent NF-kB signaling. Q293 LMP1-TROYcd NF-kB luciferase reporter, 4 h. inhibition, % at 10 µM. 360,000 compounds, 0.98% hits. AID 1347056;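 active = compounds whose plate-normalised and pattern-corrected inhibition of the luciferase reporter signal at the single screening dose is 50% or more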
# CF NFkB block = blocks PAF-induced NF-kB reporter in cystic fibrosis cells; KKLEB NF-kB-GFP reporter, GFP fluorescence overnight; 360,000 compounds, 0.86% hits; inhibition, % at 5 µM; AID 588850;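 active = at least 50% inhibition at 5 µM, scaled per plate between neutral and stimulator controls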;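 also: PAF is a Pseudomonas aeruginosa culture filtrate used as stimulus; plate controls were PAF-stimulated DMSO wells for no effect and unstimulated DMSO wells for full effect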
# Peg3 prom inh = reduces Peg3 promoter-driven luciferase expression in HeLa; 360,000 compounds, 1.7% hits; AID 588405; HeLa PEG-Prom luciferase reporter, luminescence, overnight; inhibition, % at 20 µM;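 active = inhibition of at least 50% at 20 µM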
# An asterisk follows results filed as active; / = no result shown; ! = a repeat was not active.
SMILES,TWEAK Fn14 block,HIF-2a inh,KKLEB cytotox,TROY NFkB inh,CF NFkB block,Peg3 prom inh
CCOC(=O)c1c(-c2ccc(-c3ccccc3)cc2)csc1NC(=O)CNCCN(C)C,-72.6,19.5,-7.5,-19.7,16.7,103.2*
CC(=O)c1ccc(N(C(=O)CNC(=O)c2cccs2)C(C(=O)NCC2CCCO2)c2ccccc2)cc1 (configuration not stated),19.6,14.2,6.3,-11.2,-4.1,93.9*
CN(C)c1ccc(N=Nc2ccc3ncccc3c2)cc1,51.9*,-105.2,-37.8,19.2,-38.0,-180.4
C[C@@H]1CN([C@H](C)CO)C(=O)c2cc(NC(=O)Nc3ccc(C(F)(F)F)cc3)ccc2O[C@H]1CN(C)Cc1ccc(Cl)c(Cl)c1,52.7*,-14.9,-0.5,22.6,-0.1,46.6
C=CCN1C(=O)CSC1=Nc1ccc(NC(C)=O)cc1,-0.7,6.7,-10.0,-17.8,-0.6,8.9
CNC(=O)c1c(NC(=O)c2ccc(S(=O)(=O)N3CCCCC3)cc2)sc2c1CCN(C(C)C)C2,-15.2,5.1,-17.8,1.7,14.0,-8.8
COc1ccc(/C=N/Nc2nccnc2Cl)cc1,59.9*,-91.0,1.9,21.9,-1.6,-19.3
COc1cc(OC)c2c(-c3ccccc3)cc(=O)oc2c1C(CCN1CCOCC1)c1ccc(N(C)C)cc1 (configuration not stated),6.0,0.4,-11.3,2.4,17.0,-2.5
Clc1cccc2c1Sc1ccccc1CC2N1CCNCC1 (configuration not stated),13.4,15.4,-25.0,16.6,37.5,108.5*
CCc1ccc(N=C2NC(=O)/C(=C/c3cc(OC)c(O)c(OC)c3)S2)cc1,18.7,16.1,1.9,19.9,-2.0,24.1
COc1ccc(NC(=O)CC(c2ccco2)C(C)C)cc1 (configuration not stated),4.4,-16.6,0.9,1.7,13.5,-15.0
COc1ccc(C(=O)NNC(=O)C(=O)NC2CCCCC2)cc1,15.8,14.6,2.7,-23.8,-7.4,5.0
O=C(NCCC1CCCCN1S(=O)(=O)c1ccc(F)cc1)C(=O)Nc1ccccc1 (configuration not stated),7.8,-8.1,1.1,-29.0,4.1,-7.0
Cc1ccc(NC(=S)N/N=C/c2c(Cl)cccc2Cl)c(C)c1,7.0,-145.0,-8.0,-4.5,50.2*,-102.5
COc1ccc(/C(C)=N/NC(=O)CNC(=O)c2ccco2)c(OC)c1,-5.6,3.9,1.9,-20.8,-9.2,17.0
CC(C)Oc1ccc(F)cc1-c1cc(C(=O)N2CCc3ccccc3C2)[nH]n1,-23.6,6.0,-1.5,-0.4,-17.5,10.2
CC(=O)c1ccccc1C(=O)N1CCCC(CNC(=O)c2ccc(F)cc2)C1 (configuration not stated),2.9,-28.4,12.1,-18.6,-28.2,-8.9
CCCCC/C=C\C/C=C\C/C=C\CCCCC(=O)O,9.3,-3.3,10.5,-30.1,-9.8,10.0
OCCCNc1ncnc2c1[nH]c1ccccc12,-5.8,9.7,-4.7,-12.3,13.0,3.9
c1ccc(C[n+]2cccc(-c3ccccc3)c2)cc1,91.0*,13.7,7.5,89.6*,-7.8,1.9
O=C(NC1CC1)c1sc2cc(Cl)ccc2c1Cl,-10.5,-221.8,6.7,-46.4,-29.9,-355.8
C/C(CC(=O)Nc1ccc(N(C)C)cc1)=N\NC(=O)c1ccc([N+](=O)[O-])cc1,-11.7,7.2,-6.7,-14.0,-0.7,3.4
S=C(NN=C1C2CC3CC(C2)CC1C3)Nc1ccccc1,94.3*,36.9,-0.6,74.6*,5.4,-53.5
O=C1S/C(=C\c2ccc(O)c([N+](=O)[O-])c2)C(=O)N1Cc1cccc([N+](=O)[O-])c1,53.0*,3.8,15.2,59.1*,22.7,40.8
C/C(=N\NC(=O)C1COc2ccccc2O1)c1ccccn1 (configuration not stated),-50.9,-33.1,-10.1,6.2,-4.2,51.1*
CC(=O)Nc1ccccc1-c1nnn(CC(=O)Nc2ccc3c(c2)OCCO3)n1,-0.9,-2.9,-9.8,-10.4,5.9,14.1
CCOC(=O)c1c2c3c(cccc3n(C)c1=O)C(=O)c1ccccc1-2,10.7,-1.8,-13.0,6.0,-37.7,36.5
